# Measured values reported in PubChem BioAssay AID1851 (National Center for Advancing Translational Sciences (NCATS), 2009).
# Out of some 16,000 compounds screened, about 2,600 (16%) were called active. Not shown: some 20% with an inconclusive outcome. Only a sample is shown. A number with no mark means an inactive call. Calls follow the shape of the dose curve; as a rule, active = well fitted curve in the direction sought with a large enough effect; inconclusive = small, poorly fitted or top-dose-only effect, or effect the other way; inactive = no such curve, though single readings can be large or run the other way.
# Target: Cytochrome P450 2D6 (Homo sapiens) (UniProt P10635)
# Sequence (P10635 whole entry, looked up): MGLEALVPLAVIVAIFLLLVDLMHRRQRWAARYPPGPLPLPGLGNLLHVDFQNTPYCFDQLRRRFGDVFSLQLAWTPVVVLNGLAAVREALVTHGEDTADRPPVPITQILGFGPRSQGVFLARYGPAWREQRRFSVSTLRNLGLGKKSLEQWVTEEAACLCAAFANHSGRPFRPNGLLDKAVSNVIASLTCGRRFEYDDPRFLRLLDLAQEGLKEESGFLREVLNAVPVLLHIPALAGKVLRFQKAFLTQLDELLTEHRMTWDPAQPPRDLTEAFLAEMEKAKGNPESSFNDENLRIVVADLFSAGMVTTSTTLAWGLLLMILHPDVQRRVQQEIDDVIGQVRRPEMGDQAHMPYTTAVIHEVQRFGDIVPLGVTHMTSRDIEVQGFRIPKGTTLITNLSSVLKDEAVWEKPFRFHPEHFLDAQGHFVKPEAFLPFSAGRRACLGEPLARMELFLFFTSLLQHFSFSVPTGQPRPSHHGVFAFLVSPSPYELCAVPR
# Experiment: Cytochrome panel assay with activity outcomes
# Settings: recombinant CYP, pro-luciferin dealkylation, luminescence, p450-cyp2d6; series mostly up to 57.1 µM
# % is scaled to controls: 0 for no effect and ±100 for the full control effect.
Compound,AC50,"activity, negative = inhibition"
CCn1c(SCC(=O)OC)nc2sc3c(c2c1=O)CCC3,inactive,
CN(C)Cc1ccccc1-c1nccc(NC2CC2)n1,631 nM (active),
CN1/C(=C/C=C(/C#N)C(N)=O)C(C)(C)c2ccccc21,inactive,
O=[N+]([O-])c1ccccc1/C=N/n1c(COc2ccccc2)n[nH]c1=S,inactive,
O=C(NC(=S)Nc1cccc(Cl)c1N1CCCC1)c1ccc(-c2cccc([N+](=O)[O-])c2)o1,inactive,
COc1cc2c(cc1OC)CN(C(=S)Nc1ccccc1)CC2,inactive,
CCCNC(=O)OC[C@H]1O[C@@H](CCO/N=C2/[C@H]3O[C@@H]3[C@@H](O)[C@H]3[C@H]2CCn2c(=O)n(-c4ccccc4)c(=O)n23)C=C[C@@H]1Oc1ccc(OC)cc1,,10.6% [at 11.4 µM]
Cn1cc(-c2nc3cnc(N4CCNCC4)nc3n(-c3ccccc3)c2=O)c2ccccc21,inactive,
CN1C(=O)C(CC(=O)Nc2ccc(F)cc2)N(CCCc2ccccc2)C1=S (stereo not drawn),2000 nM (active),
COC(=O)[C@@H]1O[C@@H](SCCN)[C@@H](O)[C@H](O)[C@H]1O,,-0.405% [at 11.4 µM]
Cc1ccc(CNC(=O)CCNS(=O)(=O)c2ccc3c(c2)c(=O)n(C)c(=O)n3C)cc1,inactive,
O=C(/C=C\NCC(=O)c1ccccc1)c1ccccc1,inactive,
COc1ccccc1CC(=O)Nc1cc2oc3ccccc3c2cc1OC,inactive,
Cc1cccc(-c2n[nH]c([N+](=O)[O-])n2)c1,inactive,
CC1CCN(S(=O)(=O)c2ccc3c(c2)C(=NO)c2cc(S(=O)(=O)N4CCC(C)CC4)ccc2-3)CC1,inactive,
O=c1c(-c2ccc(Cl)cc2)nc2cncnc2n1Cc1ccccc1Cl,inactive,
COc1ccc2[nH]cc(CCNc3ncncc3-c3cccc(NS(C)(=O)=O)c3)c2c1,3160 nM (active),
Cn1c2ccccc2c2cc(C(=O)N3CCOCC3)sc21,inactive,
CCNc1ncc2nc(-c3cn(C)c4ccccc34)c(=O)n(Cc3cccc(OC)c3)c2n1,inactive,
CC(C)NC(=O)N1CCCC2(CCN(C(=O)c3ccco3)CC2)C1,2510 nM (active),
COc1ccc2cc(C(=O)Nc3ccc(F)cc3)sc(=O)c2c1OC,inactive,
O=C(CN1CCN(S(=O)(=O)c2ccccc2)CC1)NC(=O)NCc1ccccc1,inactive,
O=C(Cc1ccccc1)N/N=C/c1cc(Br)c(Br)o1,inactive,

Compound,AC50,"activity, negative = inhibition"
O=C(CCCc1ccccc1)N1CCN(c2ccc([N+](=O)[O-])cc2)CC1,inactive,
COc1ccc(C2C3=C(CC(C)(C)CC3=O)Oc3ncn(CC(C)C)c(=N)c32)cc1 (stereo not drawn),1000 nM (active),
COc1ccc2c(CC(=O)NCC3CCC(C(=O)O)CC3)cc(=O)oc2c1 (stereo not drawn),6310 nM (active),
O=C(Nc1cccc(F)c1)N1CC2(CCN(C(=O)c3cc(C(F)(F)F)cc(C(F)(F)F)c3)CC2)C1,inactive,
O=C(NCCNC[C@@H](O)COc1ccc(O)cc1)N1CCOCC1,inactive,
COc1cnc(-c2ccccc2)nc1Oc1cccc(C)c1,inactive,
CCOc1cccc(C2C(C(=O)c3ccc(C)o3)=C(O)C(=O)N2Cc2ccncc2)c1 (stereo not drawn),inactive,
CCn1c(SCC(=O)Nc2ccc3c(c2)OCCO3)nc2c(c1=O)SC(C)C2 (stereo not drawn),inactive,
Cc1noc(C)c1-c1nc(Nc2ccccc2)c2ccccc2n1,inactive,
CCSc1nnc2n(N)c(=O)c3ccccc3n12,inactive,
Cc1cnn(-c2cc(N/N=C/c3ccccc3F)ncn2)c1,inactive,
CCOc1ccc(N2C(=O)/C(=C/c3cc(OC)c(OC)c(OC)c3)N(CC(=O)OC)C2=S)cc1,inactive,
COCCNC(=O)C1CC(c2cccc(OC)c2)=NO1 (stereo not drawn),inactive,
CCCC/C=C/C(NC(=O)c1ccc(C(F)(F)F)cc1)c1ccccc1 (stereo not drawn),inactive,
Cn1c(=O)c(-c2cc(F)cc(F)c2)nc2cncnc21,inactive,
CN1CCN(c2ncc3ncc(=O)n(Cc4ccc(F)cc4)c3n2)CC1,inactive,
Cn1c(O)c(C(C#N)=C2N=c3ccccc3=N2)c2ccccc21,7080 nM (active),
O=C(Nc1cccc(F)c1)N1CC[C@@]2(CCCN(C(=O)c3cnccn3)C2)C1,inactive,
CC(C)(C)c1ccc(NS(=O)(=O)c2ccc(N)cc2)cc1,,18.9% [at 11.4 µM]
C[C@@H](C(=O)Nc1ccc2ccccc2c1)[C@@H]1C[C@@]1(C)[C@@H](N)c1ccccc1,12600 nM (active),
CN(C1CCCCC1)S(=O)(=O)c1ccc(NC(=S)NC(=O)c2cccs2)cc1,inactive,
O=C(NCC1CCCO1)c1ccc2c(=O)n(Cc3ccco3)c(SCC(=O)N3CCCC3)nc2c1 (stereo not drawn),inactive,
Cc1c(OCC(F)(F)F)ccnc1CSc1nc2ccccc2[nH]1,398 nM (active),

Compound,AC50,"activity, negative = inhibition"
CC1(C)CC(=O)c2cn3ncnc3nc2C1,inactive,
O=C(c1ccco1)N1CCC2(CC1)CCN(C(c1ccccc1)c1ccccc1)CC2,5010 nM (active),
Cc1ccc(OC(=O)c2oc3ccc(F)cc3c2C)c(C)c1,inactive,
O=C1/C(=N\O)Cc2ccccc21,inactive,
c1ccc2c(CSCCc3ccncc3)cccc2c1,398 nM (active),
COc1ccc(NC(=S)N2CCN(C/C=C/c3ccccc3)CC2)cc1OC,inactive,
COc1ccc(NC(=O)N2CCC3(CC2)CCN(S(C)(=O)=O)CC3)cc1,inactive,
Cc1ccc(NC(=S)NC(=O)c2c(-c3ccccc3Cl)noc2C)cc1,inactive,
CCN(CC)S(=O)(=O)c1cc(C(=O)Nc2ccncc2)ccc1Cl,2240 nM (active),
COc1ccccc1NC(=S)NC(=O)c1ccc(-c2ccc(Cl)cc2)o1,inactive,
COc1nc(OCCNC(C)=O)nc(N(C)C)n1,inactive,
CCn1c(O)c(/C=N/N=C2CCCC2)c2ccc(C3=NNC(=O)CC3)cc21,inactive,
O=S(=O)(O)[C@@H](CO)c1ccccc1 (tested in a mixture with another compound),,14% [at 11.4 µM]
CN(C)c1nc(NCc2ccccc2)nc(N/N=C/c2ccc(Cl)cc2Cl)n1,inactive,
Cc1ccc(CS(=O)(=O)CCC(=O)N2CCOCC2)cc1,inactive,
CC(=O)N[C@H](Cc1ccc(O)cc1)C(=O)O,,-3.43% [at 11.4 µM]
O=C1CSC(c2ccccn2)N1c1ccc(Cl)c(Cl)c1 (stereo not drawn),inactive,
CCC(C)Nc1c([N+](=O)[O-])cc(C)cc1[N+](=O)[O-] (stereo not drawn),inactive,
Cc1ccccc1C(=O)NC(NCc1ccco1)C(Cl)(Cl)Cl (stereo not drawn),inactive,
Cc1cccc(C)c1NC(=O)Nc1ccc(S(N)(=O)=O)cc1,,-10.2% [at 11.4 µM]
COc1ccc(NC(=S)Nc2ncccc2C)c(OC)c1,inactive,
Cc1ccc(S(N)(=O)=O)cc1NC(=O)/C=C/c1cccs1,14100 nM (active),
